Measured values taken from PubChem BioAssay AID540299 (ICCB-Longwood Screening Facility, Harvard Medical School, 2011).
Screen size: about 100,000 compounds; about 440 (0.44%) were called active. Shown is part of a subset that was picked to be rich in actives. Values without a mark were called inactive. Cut-off read from the data, not from the text of the source: active = inhibition above about 21% (passing the limit was not always enough); inactive = the rest.

biological target: 1,4-dihydroxy-2-naphthoyl-CoA synthase (Mycobacterium tuberculosis (strain ATCC 25618 / H37Rv)) (UniProt P9WNP5); experiment: M. tuberculosis MenB inhibitors, primary screen, biochemical, absorbance (AID 540299); details: MenB enzyme assay, absorbance read-out; hits give high values; concentration not given here
Sequence (P9WNP5 whole entry, looked up): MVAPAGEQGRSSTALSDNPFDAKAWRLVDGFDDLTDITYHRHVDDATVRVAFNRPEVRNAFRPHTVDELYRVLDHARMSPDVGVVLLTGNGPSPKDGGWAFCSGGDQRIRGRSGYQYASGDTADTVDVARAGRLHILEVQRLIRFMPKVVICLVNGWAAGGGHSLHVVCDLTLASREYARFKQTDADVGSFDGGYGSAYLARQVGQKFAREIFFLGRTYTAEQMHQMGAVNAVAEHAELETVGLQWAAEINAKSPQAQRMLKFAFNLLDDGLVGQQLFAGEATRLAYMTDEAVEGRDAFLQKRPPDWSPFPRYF

| SMILES | inhibition |
| --- | --- |
| CC(C)(C)CNC(=S)NN | -27.8% |
| Cc1ccc(NC(=O)CN2CCc3ccccc32)cc1C | -19.3% |
| O=S(=O)(/C=C/c1ccccc1)N1CCN(CCc2ccncc2)CC1 | -2.97% |
| CCc1ccc(-c2nnn(Cc3nn[nH]n3)n2)cc1 | 42.6% (active) |
| CCn1nnnc1SCC(=O)c1ccc(C)cc1C | 33.1% (active) |
| O=C1C=C/C(=N\OC(=O)c2ccccc2)C2=C1C1C=CC2C1 (stereo unspecified) | -24.3% |
| COc1cc(C(=O)N2CCC(n3nnc4cc(F)ccc43)CC2)cc(OC)c1OC | -27.8% |
| COc1cccc(-n2c(=S)sc3c(=O)n4[nH]c(=O)c5ccccc5c4nc32)c1 | -24.4% |
| CN(C)c1ccc(/C=N/NC(=O)NC23CC4CC(CC(C4)C2)C3)cc1 | -17% |
| Cc1cc(N2CCN(C3CCCCC3)CC2)c2nncn2n1 | 0.645% |
| O=C(Cn1cnc2ccccc2c1=O)NCCSCc1ccco1 | -21.3% |
| CC(C)[C@H](NC(N)=O)C(=O)Nc1ccc(Cl)c(Cl)c1 | -13.2% |
| COc1ccc(CNCC(O)c2nnn(C)n2)cc1OC (stereo unspecified) | -32.7% |
| O=C(Nc1ccccc1)c1ccco1 | -38.1% |
| CCOC(=O)c1ccc(NC(=O)C(CC)Sc2nnc(C)n3c2cc2occc23)cc1 (stereo unspecified) | -38.3% |
| Oc1ccc(-c2cccc(-c3ccc(O)cc3)c2)cc1 | -21.5% |
| Fc1ccc(CNCc2ccccn2)cc1 | -6.84% |
| Cc1cccc(/N=c2\scc(-c3ccco3)n2-c2ccccc2)n1 | -26.2% |
| C=CCN(CC=C)C(=O)CSc1nnnn1-c1ccc(C)cc1C | -1.92% |
| Cc1cccc(-n2nnnc2SCC(=O)c2c[nH]c3ccccc23)c1 | -3.22% |
| c1cc(-c2nn[nH]n2)ccc1CN1CCCCC1 | -0.56% |
| N#CSc1ccc(N)c(Br)c1 | 24.6% (active) |

| SMILES | inhibition |
| --- | --- |
| CCOC(=O)N1CCC(NC(=O)Cn2nc(Cc3cccnc3)c3ccccc3c2=O)CC1 | 13.3% |
| COc1ccc(-c2noc(CNC3CCCCC3)n2)cc1 | -2.19% |
| CC1CC(C)CN(C(=O)COC(=O)c2ccccc2NC(=O)c2ccco2)C1 (stereo unspecified) | 9.45% |
| OC(COc1ccc(Cl)cc1)C(O)C(O)c1cnn(-c2ccccc2)n1 (stereo unspecified) | -25.4% |
| CC(C)c1cc(C(=O)O)on1 | 31.1% (active) |
| CCN(CC)Cc1cc(C(=O)O)co1 | 31.6% (active) |
| CCOC(=O)c1ccc2c(c1)[nH]c(=O)c(=O)n2CC | 5.07% |
| NS(=O)(=O)c1ccc(NC(=O)Cc2ccccc2F)cc1 | -21.5% |
| CC(C)c1ccc(S(=O)(=O)N2CCN(S(=O)(=O)c3ccc(C(C)C)cc3)C(C)C2)cc1 (stereo unspecified) | -17.6% |
| COc1ccc(OCCNS(=O)(=O)Cc2ccccc2)cc1 | -18.2% |
| Cc1ccc(Cn2c(=O)c3ccccc3n3c(SCC(=O)N(C(C)C)C(C)C)nnc23)cc1 | -3.38% |
| COc1cccc2c(C)nc(NC3=NCN(CC4CCCO4)CN3)nc12 (stereo unspecified) | -8.02% |
| Cc1nnc(NC(=O)CSc2nnc(CNC(=O)c3ccccc3F)n2C)s1 | 27.8% |
| CN(Cn1nc(Nc2ccccc2F)sc1=S)C1CCCCC1 | 4.42% |
| COc1ccc(S(N)(=O)=O)cc1C(=O)OC1CCCCC1=O (stereo unspecified) | -12.8% |
| CC1CC(Nc2ncnc3c2cnn3C)CC(C)(C)C1 (stereo unspecified) | -4.06% |
| O=C(c1cccs1)N1CCCn2c(SCc3ccccc3Cl)nnc21 | -21.4% |
| CCN1C(=O)C(C(=O)NC(C)c2ccccc2)C2CC1(C)Oc1ccccc12 (stereo unspecified) | 25.7% |
| O=C(COC(=O)c1ccc(S(=O)(=O)N2CCOCC2)cc1)Nc1ncc(Cl)cc1Cl | 3.48% |
| N#Cc1cc(Cl)c2c(c1)OCCO2 | -39.8% |
| N#Cc1nc(NC(=O)c2cc(-c3cccs3)nc3ccccc23)[nH]c1C#N | -0.59% |
| COc1ccc(Cc2nnc3n2N=C(N)CS3)cc1 | 8.07% |

| SMILES | inhibition |
| --- | --- |
| CN1C(=O)C(C(=O)O)C2CC1Oc1ccccc12 (stereo unspecified) | 34.4% (active) |
| COc1ccccc1OCC(O)CN1CCOCC1 (stereo unspecified) | 34.9% (active) |
| Clc1ncn(CCOc2ccccc2)c1Cl | 3.99% |
| Cc1cc(NC(=O)[C@H](C)NC(=O)c2ccco2)ccc1Br | 0.245% |
| COc1ccc(OCCOc2cccc(N)c2)cc1 | -98.6% |
| CC(Sc1nnnn1C)C(=O)C12CC3CC(CC(C3)C1)C2 (stereo unspecified) | -36% |
| O=C(Cn1cc(C(F)(F)F)ccc1=O)Nc1ccc(S(=O)(=O)N2CCCC2)cc1 | 17% |
| C/C(=C\C(=O)c1ccccc1)Nc1cccc(O)c1 | -47% |
| CCc1cc(CC)c(CO)c(CC)c1/C=N/O | -27% |
| O=CN/N=C/c1cn(-c2cccs2)nc1-c1ccccc1 | -3.73% |
| O=C(c1nc(-c2ccc(Cl)cc2)n2c1CCCCC2)N1CCCCCC1 | -18.8% |
| O=C(On1c(-c2ccccc2)nc2ccccc2c1=O)c1cccc(C(F)(F)F)c1 | 11.4% |
| CC(C)(C)c1ccc(OCc2nnc(SCC(N)=O)n2-c2ccccc2)cc1 | -20.4% |
| CN1C(=O)C(C)(C)c2cc(S(=O)(=O)NCCc3ccco3)ccc21 | -23.9% |
| CC(=O)n1c2ccccc2c2nc(C)sc21 | -21.4% |
| O=S(=O)(c1cccs1)N(c1ccccc1)C(F)F | 9.14% |
| CCCCC#Cc1cncc(C(=O)O)c1 | -22.8% |
| Oc1ccc(SSc2ccc(O)cc2)cc1 | 40.7% (active) |
| C1CCC(NC2CCCC2)C1 | -21.1% |
| COc1cccc(-c2noc(NCCN3CCOCC3)n2)c1 | -12.4% |
| Cc1cc(C)nc(N2CCCC(C)C2)n1 (stereo unspecified) | -26.5% |
| O=C(NCc1ccco1)OCC(F)(F)F | 8.37% |
